{"source": "PubChem BioAssay (NCATS)", "note": "Unmarked numbers belong to inactive results. Active and inactive are the calls of the source. How the calls were made is not given here. Potency means the concentration at half of the fitted maximal effect.", "data": [{"system": "HIV-1 nucleocapsid protein NCp7 (binding to TG oligonucleotide)", "test": "HIV Nucleocapsid (AID 346);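 further: potency is for inhibitors that block NC binding and lower polarization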", "conditions": "HIV-1 NC / fluorescein-TGTGTGTG probe, fluorescence polarization", "outline": "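HIV-1 NC (100 nM) binding to fluorescein-labelled ssDNA TG4xF (10 nM) in Hepes pH 7.5, 250mM NaCl, 1uM ZnCl2, TCEP and 2-mercaptoethanol; compounds pin-transferred, 1 hr room temperature, fluorescence polarization read on CCD imager.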", "values": [{"smiles": "CC(C)CN1CC[C@@]2(CCCN(C(=O)c3cnccn3)C2)C1", "Potency": "> 4 µM"}, {"smiles": "Cc1noc(C)c1-c1nc(N2CCOCC2)c2ccccc2n1", "Potency": "> 20 µM"}, {"smiles": "COc1ccccc1CNc1cc(-c2cccc(C#N)c2)ncn1", "Potency": "> 20 µM"}, {"smiles": "O=C(c1cccc(F)c1)N1CCC2(CC1)CCN(c1cccc(-c3ccccc3)c1)CC2", "Potency": "> 20 µM"}, {"smiles": "Cc1ccccc1-c1cc(Nc2ccccc2)ncn1", "Potency": "> 20 µM"}, {"smiles": "N#Cc1ccc(CN2CCC3(CC2)CCN(C(=O)c2ccncc2)CC3)cc1", "Potency": "> 20 µM"}, {"smiles": "COCCn1c(=O)c(-c2ccccc2)nc2cnc(Oc3cccc(Cl)c3)nc21", "Potency": "> 20 µM"}, {"smiles": "COc1ncc2nc(-c3cccs3)c(=O)n(Cc3cccs3)c2n1", "Potency": "> 20 µM"}, {"smiles": "CN(Cc1ccco1)c1ncnc2ccc(-c3ccccc3C#N)cc12", "Potency": "> 20 µM"}, {"smiles": "CN1CCN(c2ncc3ncc(=O)n(CCC#N)c3n2)CC1", "Potency": "> 20 µM"}, {"smiles": "COc1ccc(C(=O)N2CCC3(CC2)CN(Cc2ccc(C#N)cc2)C3)cc1", "Potency": "> 20 µM"}, {"smiles": "Clc1ccccc1-c1nc(NCCN2CCOCC2)c2ccccc2n1", "Potency": "> 20 µM"}, {"smiles": "COc1ccc(Oc2ncc3nc(-c4cn(C)c5ccccc45)c(=O)n(CCC#N)c3n2)cc1", "Potency": "> 20 µM"}, {"smiles": "COCCn1c(=O)c(C)nc2cnc(OCc3ccccc3)nc21", "Potency": "> 20 µM"}, {"smiles": "Cn1cccc1C(=O)N1CCC2(CC1)CN(Cc1ccc(C#N)cc1)C2", "Potency": "> 20 µM"}, {"smiles": "O=c1c(-c2cc(F)cc(F)c2)nc2cncnc2n1Cc1ccccc1", "Potency": "> 20 µM"}, {"smiles": "O=C(c1ccncc1)N1CCC2(CCCN(C(c3ccccc3)c3ccccc3)C2)CC1", "Potency": "> 20 µM"}, {"smiles": "CC(C)CN1CCC2(CC1)CCN(C(=O)c1cc(C(F)(F)F)cc(C(F)(F)F)c1)CC2", "Potency": "> 20 µM"}, {"smiles": "O=C(Oc1ccccc1)N1CCC2(CC1)CN(c1ccccn1)C2", "Potency": "> 20 µM"}, {"smiles": "COc1ccccc1CNc1cc(-c2ccccc2C)ncn1", "Potency": "> 20 µM"}, {"smiles": "O=c1c(-c2ccccc2)nc2cnc(N3CCOCC3)nc2n1-c1ccccc1", "Potency": "> 20 µM"}, {"smiles": "Cc1ccccc1-c1nc(NC2CC2)c2ccccc2n1", "Potency": "> 20 µM"}, {"smiles": "Cc1noc(C)c1-c1nccc(NCCN2CCOCC2)n1", "Potency": "> 20 µM"}, {"smiles": "CCNc1ncc2nc(-c3cccs3)c(=O)n(Cc3ccc(F)cc3)c2n1", "Potency": "> 20 µM"}, {"smiles": "Cc1noc(C)c1C(=O)N1CCC2(CC1)CCN(c1ccccn1)CC2", "Potency": "> 20 µM"}, {"smiles": "COc1cccc(-c2cncnc2NCc2cccnc2)c1", "Potency": "> 20 µM"}, {"smiles": "CN1CCN(c2ncc3ncc(=O)n(C4CC4)c3n2)CC1", "Potency": "> 20 µM"}, {"smiles": "COc1ccc(C(=O)N2CCC3(CCCN(Cc4nccs4)C3)CC2)cc1", "Potency": "> 20 µM"}, {"smiles": "O=C(Nc1cccc(F)c1)N1CCC2(CC1)CCN(S(=O)(=O)c1ccccc1)CC2", "Potency": "> 20 µM"}, {"smiles": "FC(F)(F)c1ccccc1-c1ccc2ncnc(NCc3cccs3)c2c1", "Potency": "> 20 µM"}, {"smiles": "CC(C)CN1CCCC2(CCN(C(=O)c3cccn3C)CC2)C1", "Potency": "> 20 µM"}, {"smiles": "O=c1c(-c2cccs2)nc2cncnc2n1Cc1ccc(F)cc1", "Potency": "> 20 µM"}, {"smiles": "COc1ccc(NC(=O)N2CC3(CCN(C(=O)c4ccc(OC)cc4)CC3)C2)cc1", "Potency": "> 20 µM"}, {"smiles": "COc1ccc(Oc2ncc3nc(-c4ccc(Cl)cc4)c(=O)n(C[C@H]4CCCO4)c3n2)cc1", "Potency": "> 20 µM"}, {"smiles": "CNc1ccnc(-c2ccccc2C)n1", "Potency": "> 20 µM"}, {"smiles": "COc1cccc(Nc2ncc3nc(-c4cccs4)c(=O)n(-c4ccccc4)c3n2)c1", "Potency": "6.57 µM (active)"}, {"smiles": "COc1ccc(-c2nc3cnc(N4CCOCC4)nc3n(-c3ccccc3)c2=O)cc1", "Potency": "> 20 µM"}, {"smiles": "COc1ccccc1CN1CCC2(CC1)CCN(C(=O)c1cccn1C)CC2", "Potency": "> 20 µM"}, {"smiles": "CCNc1ncc2nc(C)c(=O)n(CCc3ccccc3)c2n1", "Potency": "> 20 µM"}, {"smiles": "COc1cccc(Nc2ncc3nc(-c4ccccc4)c(=O)n(C[C@H]4CCCO4)c3n2)c1", "Potency": "> 20 µM"}]}]}
